Structures are written as SMILES. Out of some 340,000 compounds screened, about 3,300 (0.97%) were called active.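 Rule for the calls: active = inhibition above the mean over all tested compounds plus 3 SD (cut at about 30% in these data); inactive = the rest.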 Shown is part of a subset that was picked to be rich in actives. Non-standard residues stand in square brackets, D forms with d. Residues, ends and D or L forms follow the SMILES beside them. ξ: configuration not given here. *: point of attachment. Cbz = O=C(OCc1ccccc1)*; ξL = CC(C)CC(N)C(=O)O; ξP = O=C(O)C1CCCN1

As usually defined, the inhibition is the relative decrease from the control value, in per cent.

In the test the target is Platelet-activating factor acetylhydrolase 2, cytoplasmic (Homo sapiens) (UniProt Q99487). The experiment in a line: inhibition of cytoplasmic PAF acetylhydrolase 2 – biochemical, fluorescence polarization, human, primary screen (AID 492956).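 Note: inhibitors block probe labeling of enzyme so polarization drops; 0% = enzyme with DMSO and 100% = wells lacking PAFAH2 protein.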 Conditions: recombinant PAFAH2, FP-rhodamine activity probe, at 3.39 µM, hits give high values. (Fluorescence polarisation rises when a labelled molecule tumbles more slowly, as on binding a larger partner.)
As for `CCCCCN1CC(O)=C(c2nc(-c3ccc(Cl)cc3)cs2)C1=N`, the inhibition is -0.6% (inactive).
With `CCCCCN(C(=O)CCC(=O)OCCOc1ccc(OC)cc1)c1c(N)n(CCCC)c(=O)[nH]c1=O`, the inhibition was 0.6% (inactive).
On to `COCCNC(=O)/C(C#N)=C/c1nc(N(C)C)n(-c2ccc(F)cc2)c1Cl`, for which the inhibition is 1.81% (inactive).
Regarding `CC(C)(C)c1ccc(Cn2nnc3c(=O)[nH]c(C4CCCN(C(=O)c5ccco5)C4)nc32)cc1` (stereo not given), the inhibition was -1.16% (inactive).
For the compound `CC1CN(C(=O)c2ccc([N+](=O)[O-])s2)CC(C)O1` (stereo not given), the inhibition was 5.08% (inactive).
On to `O=C(NCN1CCN(CCO)CC1)c1cnccn1`, for which the inhibition was -3.5% (inactive).
On to `CN1C(=O)[C@H]2[C@@H](/C=C/c3ccccc3)N3C(=O)CN(Cc4ccc(-c5ccccc5)cc4)C(=O)[C@@]3(C)[C@H]2C1=O`, for which the inhibition is 6.34% (inactive).
For the compound `O=C(CNC(=O)c1ccc(Cl)cc1Cl)NCC(=O)Nc1ccccc1N1CCOCC1`, the inhibition was 7.59% (inactive).
Take `Cc1cc(=O)n2nc(N3CCCC3C(=O)NCCCN3CC(C)CC(C)C3)sc2n1` (stereo not given): the inhibition was -2.55% (inactive).
For `COc1cccc2c1C(=O)c1c(O)c3c(c(O)c1C2=O)CC(O)(C(C)=NNC(=O)c1ccc(Cl)c(Cl)c1)CC3OC1CC(N)C(O)C(C)O1` (stereo not given) the value was 49.5% (active); for `COC(=O)c1ccccc1NC(=O)C1(S(=O)(=O)c2ccc(Cl)cc2)CC1`, 4.24% (inactive).
In the case of `CC(=O)c1c(C)[nH]c(C(=O)OCC(=O)Nc2c(C)cccc2C)c1C`, the inhibition was 4.64% (inactive).
For `C=CCC(NCCCO)c1cccc(OC)c1OC` (stereo not given) the value was 5.85% (inactive); for `CN(CC(=O)Nc1ccc(OC(F)F)cc1)S(=O)(=O)/C=C/c1ccccc1`, 3.38% (inactive).
For `O=C(CN1CCCCCC1)Nc1ccc(Br)cc1Br` the value was 2.02% (inactive); for `COc1ccc(NC(=O)CC(NC(C)c2ccccc2)C(=O)O)cc1` (stereo not given), 35.8% (active).
For `CCO/C=C1\C(=O)N(c2ccc(OCC)cc2)C(=O)c2ccccc21` the value was 5.93% (inactive); for `CC1(C)CC(=O)c2cnc3nc4ccccc4n3c2C1`, -0.49% (inactive).
Take `COc1ccc(OC)c(/C=C/C(=O)c2ccc3c(c2)OCO3)c1`: the inhibition is 10.8% (inactive).
As to `CC(CO)(CO)NC(=O)c1ccc(=O)[nH]n1`, the inhibition is -12.6% (inactive).
For `CC(C)c1ccc(NC(=O)COC(=O)c2ccc(CN3CCCC3=O)cc2)cc1`, the inhibition is 85% (active).
For `COc1ccccc1-c1cnn2c(N3CCOCC3)cc(C)nc12` the value was -3.57% (inactive).
For `C/C=C/C(=O)OCC(=O)Nc1ccc(F)cc1Cl` the value was 26% (inactive).
For `COc1cccc(CNC(=O)C2CCN(S(=O)(=O)c3cccc4cccnc34)CC2)c1`, the inhibition is -7.61% (inactive).
`Cc1cnc(C(=O)OCC(=O)Nc2ccc(Cl)cc2Cl)cn1`: the inhibition was -10.2% (inactive).
For `CCOc1ccc(CCNC(=O)C2=C(C)C(=O)OC23CCC(C)CC3)cc1OCC` (stereo not given) the value was 5.73% (inactive); for `CCOC(=O)C1CCCN(Cc2nc(N)nc(Nc3ccc(C)cc3)n2)C1` (stereo not given), 3.45% (inactive).
As for `O=C(COC(=O)c1ccc[nH]c1=O)Nc1ccc2c(c1)OC(F)(F)O2`, the inhibition is -3.01% (inactive).
For `O=c1ccc2c(-c3ccccc3S(=O)(=O)O)c3ccc(O)c(O)c3oc-2c1O` the value was 74.3% (active); for `COc1ccc(N(C(=O)c2cccnc2)S(=O)(=O)c2ccc(OC)c(OC)c2)cc1`, -3.27% (inactive).
For the compound `Cc1c(Cl)cnc(NC(=O)COC(=O)C2CCCC2)c1Cl`, the inhibition was 37.6% (active).
Consider `COc1cc(C)c(C)cc1S(=O)(=O)N1CCCc2ccccc21`, for which the inhibition is -5.07% (inactive).
For the compound `COc1cccc(NC(=O)COc2cc(C)cc3oc(=O)cc(C)c23)c1`, the inhibition was -3.3% (inactive).
Regarding `COc1ccc(C(=O)NCC(=O)N/N=C/c2cccnc2)cc1`, the inhibition is -1.33% (inactive).
With `O=C(OCCN1C(=O)c2ccccc2C1=O)[C@@H]1CC(O)CN1S(=O)(=O)c1ccccc1[N+](=O)[O-]` (stereo not given in full), the inhibition is 3.85% (inactive).
In the case of `O=C(Nc1nc(-c2ccco2)c(-c2ccco2)s1)c1ccco1`, the inhibition was 22.9% (inactive).
As for `CC(C)CC(NC(=O)C1CCCN1C(=O)[C@@H](C)NC(=O)OCc1ccccc1)C(=O)NCC(N)=O` (stereo not given in full) (Cbz-[dA][ξP][ξL]G-NH2), the inhibition is 3.95% (inactive).
`O=C(OCC(=O)N1CCCCCC1)c1ccc(Br)c(S(=O)(=O)N2CCOCC2)c1`: the inhibition was 8.68% (inactive).
As for `O=C(O)/C=C/c1ccc(S(=O)(=O)N2CCCCCC2)cc1`, the inhibition is 0.61% (inactive).
As for `CCCc1cc(=O)[nH]c(SCc2ccc(C#N)cc2)n1`, the inhibition is -7.81% (inactive).
Turning to `CCCCNS(=O)(=O)c1ccc2nc(SCC(=O)Nc3cc(C)cc(C)c3)[nH]c2c1`, the inhibition was -16.9% (inactive).
With `O=C(O)CC(c1ccccc1F)N1Cc2ccccc2C1=O` (stereo not given), the inhibition is 3.09% (inactive).
On to `CCOc1ccc2nc(/N=C/c3nc(-c4ccccc4)oc3O)sc2c1`, for which the inhibition is 2.86% (inactive).
Turning to `O=S(=O)(c1ccc(Cl)cc1)c1nc(-c2ccco2)oc1N1CCCCC1`, the inhibition was -0.15% (inactive).
For `CC(C)CN(C(=O)CSc1ncnc2sccc12)C1CCS(=O)(=O)C1` (stereo not given), the inhibition was -0.68% (inactive).
Turning to `O=C(c1cccnc1)N(Cc1ccccc1)C(=O)c1cccnc1`, the inhibition was 3.92% (inactive).
Consider `COCCNC(=O)c1snc2ccc(Cl)cc12`, for which the inhibition was -2.13% (inactive).
Take `COc1cc(C(=O)NCc2nnc(SCC(=O)Nc3nc4ccc(C)cc4s3)o2)cc(OC)c1OC`: the inhibition was 4.41% (inactive).
In the case of `O=C(CCN1CCN(C/C=C/c2ccccc2)CC1)Nc1cccc(F)c1`, the inhibition was -0.13% (inactive).
For `CCOc1ccc(C(=O)Nc2cccc(SC)c2)cc1` the value was -11.9% (inactive); for `O=C1C(Cl)=C(Oc2ccccc2)C(=O)c2ccccc21`, 43.1% (active); for `CCc1cccc(C)c1NC(=O)COC(=O)Cc1ccsc1`, 7.53% (inactive).
For `O=C(COC(=O)/C=C/c1cccc(Cl)c1)NCCc1ccccc1` the value was 20.5% (inactive).
As to `Cc1c2cnn(CC(=O)NCCCN3CC(C)CC(C)C3)c(=O)c2c(C)n1Cc1ccc(Cl)cc1` (stereo not given), the inhibition is 5.22% (inactive).
In the case of `O=C(O)c1ccc(NS(=O)(=O)c2ccc3c(c2)C(=O)c2cc(S(=O)(=O)Nc4ccc(C(=O)O)cc4)ccc2-3)cc1`, the inhibition is 4.82% (inactive).
Regarding `O=C(COC(=O)c1ccc2ncsc2c1)Nc1ccc(Cl)cc1`, the inhibition is 81.4% (active).
With `O=C(COC(=O)c1cccs1)Nc1ccccc1Cl`, the inhibition is 73.2% (active).
For `CCc1ccc(N2CC(O)=C(c3nc4ccccc4c(=O)[nH]3)C2=N)cc1` the value was -1.39% (inactive).
For `Cc1ccc(OCC(=O)Nc2ccccc2Sc2ccc(Cl)cc2)c([N+](=O)[O-])n1` the value was 0.47% (inactive).
For `Cc1cnc(NC(=O)C2CCCC2)s1` the value was 1.44% (inactive); for `Cc1ccc2[nH]c(=O)c(CN(C)S(=O)(=O)c3cccc4nonc34)cc2c1`, -8.49% (inactive); for `CC(C)CNC(=O)COC(=O)/C=C/c1ccco1`, 69% (active).
As to `Cc1cc(C)n(CC(C)NCc2c(C(=O)N3CCOCC3)nc3c(C)cccn23)n1` (stereo not given), the inhibition is -0.83% (inactive).
As for `CN(C)C(CNC(=O)CCCOc1ccccc1)c1ccco1` (stereo not given), the inhibition is 1.39% (inactive).
Take `COc1ccc(-n2c(C)nn(CC3CC3)c2=O)cc1`: the inhibition is 0.47% (inactive).
Turning to `CC(=O)c1cccc(OCC(=O)OCC(=O)Nc2cc(S(=O)(=O)N3CCCCC3)ccc2C)c1`, the inhibition was 1.56% (inactive).
For `Nc1ccc2nc3c(=O)[nH]c(=S)[nH]c3nc2c1`, the inhibition was 58.3% (active).
For `Cc1cc(=O)oc2c(C)c(OCC(=O)NCCN3CCOCC3)ccc12` the value was -1.89% (inactive); for `CCCNC(=O)CCc1c(C)nc2c(c(C)nn2-c2ccc(C)cc2)c1C`, -8.03% (inactive); for `Cc1cc(OCCCC(=O)Nc2cc(S(=O)(=O)N3CCOCC3)ccc2N2CCOCC2)ccc1Cl`, 8.81% (inactive).
As for `CC(CO)NCC12CC3CC(CC(C3)C1)C2` (stereo not given), the inhibition was -2.32% (inactive).
For `O=C1c2ccccc2NC(c2ccc(-c3cccc(Cl)c3)o2)N1O` (stereo not given), the inhibition was -3.11% (inactive).
For the compound `O=C(Cn1nnc2ccccc2c1=O)NCc1ccc(Cl)cc1`, the inhibition is 4.44% (inactive).
For the compound `COc1cccc(C(=O)n2ccc(-c3cccs3)n2)c1`, the inhibition was 31.8% (active).
As to `O=C(COC(=O)c1ccccc1)Nc1cccc(S(=O)(=O)N2CCOCC2)c1`, the inhibition was 37.7% (active).
Regarding `O=C(COC(=O)c1ccco1)Nc1ccc(Cl)cn1`, the inhibition is 45.5% (active).
Regarding `Clc1ccc(C2[C@H]3CN(CC4CCCCC4)[C@H](c4ccccc4)C34CC2(c2cccnc2)C4)cn1` (stereo not given in full), the inhibition was -11.3% (inactive).
Regarding `Cc1cc(C)cc(NC(=O)COC(=O)c2cc(C)oc2C)c1`, the inhibition is 60.9% (active).
For `CC(OC(=O)CNC(=O)c1ccco1)C(=O)Nc1ccc(Cl)cn1` (stereo not given) the value was -0.78% (inactive); for `O=C(COC(=O)/C(=C/c1cccs1)c1cccs1)NCc1ccccc1Cl`, 9.84% (inactive).
On to `COC(CCN(C)C)(c1ccccc1)c1ccccc1`, for which the inhibition was 3.5% (inactive).
`O=C(COC(=O)c1ccc(Br)o1)NC12CC3CC(CC(C3)C1)C2`: the inhibition is 26.2% (inactive).
For `Cc1cccc(/C(N)=N/OC(=O)c2ccccc2Cl)c1` the value was -5.1% (inactive).
For `CC(N=Cc1nc(-c2ccccc2)oc1O)c1ccccc1` (stereo not given) the value was 21% (inactive); for `Cc1c(C)c2c(OCC(=O)N[C@@H](C(=O)O)c3ccccc3)cc3c(c2oc1=O)CCC(C)(C)O3`, 90.8% (active); for `O=C1NN(c2ccccc2)C(=O)/C1=C/c1ccc(-c2cccc(C(=O)O)c2)o1`, 24.1% (inactive).
Turning to `O=C1NCC(c2ccccc2)(c2ccccc2)C(=O)N1`, the inhibition was -5.72% (inactive).
Regarding `Clc1ccc(-c2nc3ccccn3c2CN2CCSCC2)cc1`, the inhibition was 3.86% (inactive).
As for `CCC(=O)Nc1ccc(C(=O)NNC(=O)c2ccc(Cl)cc2)cc1`, the inhibition was -2.08% (inactive).
On to `CN(C)S(=O)(=O)c1ccc(NC(=O)COC(=O)c2n[nH]c3ccccc23)cc1`, for which the inhibition was -1.53% (inactive).

(Values after PubChem BioAssay AID492956 (The Scripps Research Institute Molecular Screening Center, 2010).)
